The supplement of paper PMC4022240
± gives the standard deviation.

Legend:
Test in all cases: peptide microarray binding signal (635 nm), min-max normalized on array (fraction of array maximum); higher = stronger binding
Settings in all cases: peptide region: H3 1-13
[1] = biological target: T1, HaloTag-ATRX ADD domain (163-292)
T1 chain: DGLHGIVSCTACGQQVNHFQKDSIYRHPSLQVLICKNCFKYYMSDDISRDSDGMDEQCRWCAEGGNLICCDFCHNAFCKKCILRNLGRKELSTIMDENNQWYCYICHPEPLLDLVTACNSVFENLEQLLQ
Protocol: (§1)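 Histone 13-mer peptides were synthesized as cellulose conjugates with a C-terminal 20-atom PEG linker and printed in triplicate on nitrocellulose. The sequence given is the unmodified backbone; PTMs (Kme1/2/3, Kac, Sph/Tph, Rme/Rme2a/Rme2s, Rcit) are listed in the label and the 'peptide modifications' condition. Slides were probed at 4 °C for 1 h with biotin-labelled (HQ)5-HaloTag reader fusions (ATRX-ADD, ING2-PHD) then streptavidin-Alexa647, or with rabbit histone antibodies then anti-rabbit Alexa647. The mean 635 nm signal of the triplicate spots was scaled 0-1 between the lowest and highest values on each array.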

[2] = biological target: HaloTag-ING2 PHD (mouse Ing2 200-280)
Protocol: as §1

[3] = biological target: anti-H3K4me3 antibody ab8580
Protocol: as §1

[4] = biological target: anti-H3K9me3 antibody ab8898
Protocol: as §1

[5] = peptide modifications: H3R8me1 H3K9ac, binder concentration: 1:2,000 dilution
[6] = peptide modifications: H3R8me1 H3K9ac, binder concentration: 1:10,000 dilution
[7] = peptide modifications: H3R8me2s H3K9me2, binder concentration: 1:2,000 dilution
[8] = peptide modifications: H3R8me2s H3K9me2, binder concentration: 1:10,000 dilution
[9] = peptide modifications: H3T3ph H3K4me1, binder concentration: 1:2,000 dilution
[10] = peptide modifications: H3T3ph H3K4me1, binder concentration: 1:10,000 dilution
[11] = peptide modifications: H3R8me2a H3K9ac, binder concentration: 1:2,000 dilution
[12] = peptide modifications: H3R8me2a H3K9ac, binder concentration: 1:10,000 dilution
[13] = peptide modifications: H3R8me2a H3K9me2, binder concentration: 1:2,000 dilution
[14] = peptide modifications: H3R8me2a H3K9me2, binder concentration: 1:10,000 dilution
[15] = peptide modifications: H3R8me2s, binder concentration: 1:2,000 dilution
[16] = peptide modifications: H3R8me2s, binder concentration: 1:10,000 dilution
[17] = peptide modifications: H3S10ph, binder concentration: 1:2,000 dilution
[18] = peptide modifications: H3S10ph, binder concentration: 1:10,000 dilution
[19] = peptide modifications: H3R8cit, binder concentration: 1:2,000 dilution
[20] = peptide modifications: H3R8cit, binder concentration: 1:10,000 dilution
[21] = peptide modifications: H3R8me1 H3K9me1, binder concentration: 1:2,000 dilution
[22] = peptide modifications: H3R8me1 H3K9me1, binder concentration: 1:10,000 dilution
[23] = peptide modifications: H3R8me2s H3K9me3, binder concentration: 1:2,000 dilution
[24] = peptide modifications: H3R8me2s H3K9me3, binder concentration: 1:10,000 dilution

B1: H3 1-13 A R T K Q T A Rme Kac S T G G (peptide)
chain: ARTKQTARKSTGG
peptide microarray binding signal ([1]; peptide modifications: H3R8me1 H3K9ac, binder concentration: 50 nM): 0.00721 ± 8e-05 | peptide microarray binding signal ([1]; peptide modifications: H3R8me1 H3K9ac, binder concentration: 500 nM): 0.0187 ± 0.0017 | peptide microarray binding signal ([2]; peptide modifications: H3R8me1 H3K9ac, binder concentration: 10 nM): 0.0141 ± 0.00051 | peptide microarray binding signal ([2]; peptide modifications: H3R8me1 H3K9ac, binder concentration: 100 nM): 0.0352 ± 0.0065 | peptide microarray binding signal [3, 5]: 0.00179 ± 0.00022 | peptide microarray binding signal [3, 6]: 0.000628 ± 6.7e-06 | peptide microarray binding signal [4, 5]: 0.00122 ± 4.2e-05 | peptide microarray binding signal [4, 6]: 0.000807 ± 1.5e-05

B2: H3 1-13 A R T K Q T A Rme2s Kme2 S T G G (peptide)
chain: ARTKQTARKSTGG
peptide microarray binding signal ([1]; peptide modifications: H3R8me2s H3K9me2, binder concentration: 50 nM): 0.0108 ± 0.00034 | peptide microarray binding signal ([1]; peptide modifications: H3R8me2s H3K9me2, binder concentration: 500 nM): 0.0202 ± 0.00096 | peptide microarray binding signal ([2]; peptide modifications: H3R8me2s H3K9me2, binder concentration: 10 nM): 0.0292 ± 0.0027 | peptide microarray binding signal ([2]; peptide modifications: H3R8me2s H3K9me2, binder concentration: 100 nM): 0.049 ± 0.0084 | peptide microarray binding signal [3, 7]: 0.00447 ± 0.00012 | peptide microarray binding signal [3, 8]: 0.00451 ± 0.00027 | peptide microarray binding signal [4, 7]: 0.00805 ± 0.0035 | peptide microarray binding signal [4, 8]: 0.0049 ± 0.00019

B3: H3 1-13 A R Tph Kme Q T A R K S T G G (peptide)
chain: ARTKQTARKSTGG
peptide microarray binding signal ([1]; peptide modifications: H3T3ph H3K4me1, binder concentration: 50 nM): 0.00492 ± 0.00024 | peptide microarray binding signal ([1]; peptide modifications: H3T3ph H3K4me1, binder concentration: 500 nM): 0.0238 ± 0.013 | peptide microarray binding signal ([2]; peptide modifications: H3T3ph H3K4me1, binder concentration: 10 nM): 0.00376 ± 0.00014 | peptide microarray binding signal ([2]; peptide modifications: H3T3ph H3K4me1, binder concentration: 100 nM): 0.021 ± 0.002 | peptide microarray binding signal [3, 9]: 0.021 ± 0.0064 | peptide microarray binding signal [3, 10]: 0.00765 ± 0.0012 | peptide microarray binding signal [4, 9]: 0.00298 ± 0.00034 | peptide microarray binding signal [4, 10]: 0.0015 ± 5.1e-05

B4: H3 1-13 A R T K Q T A Rme2a Kac S T G G (peptide)
chain: ARTKQTARKSTGG
peptide microarray binding signal ([1]; peptide modifications: H3R8me2a H3K9ac, binder concentration: 50 nM): 0.0172 ± 0.00041 | peptide microarray binding signal ([1]; peptide modifications: H3R8me2a H3K9ac, binder concentration: 500 nM): 0.0506 ± 0.0025 | peptide microarray binding signal ([2]; peptide modifications: H3R8me2a H3K9ac, binder concentration: 10 nM): 0.0458 ± 0.0028 | peptide microarray binding signal ([2]; peptide modifications: H3R8me2a H3K9ac, binder concentration: 100 nM): 0.0544 ± 0.012 | peptide microarray binding signal [3, 11]: 0.00338 ± 0.00042 | peptide microarray binding signal [3, 12]: 0.00285 ± 0.00048 | peptide microarray binding signal [4, 11]: 0.00364 ± 0.00047 | peptide microarray binding signal [4, 12]: 0.00179 ± 4.5e-05

B5: H3 1-13 A R T K Q T A Rme2a Kme2 S T G G (peptide)
chain: ARTKQTARKSTGG
peptide microarray binding signal ([1]; peptide modifications: H3R8me2a H3K9me2, binder concentration: 50 nM): 0.0425 ± 0.0031 | peptide microarray binding signal ([1]; peptide modifications: H3R8me2a H3K9me2, binder concentration: 500 nM): 0.0913 ± 0.0063 | peptide microarray binding signal ([2]; peptide modifications: H3R8me2a H3K9me2, binder concentration: 10 nM): 0.044 ± 0.0014 | peptide microarray binding signal ([2]; peptide modifications: H3R8me2a H3K9me2, binder concentration: 100 nM): 0.06 ± 0.0041 | peptide microarray binding signal [3, 13]: 0.00357 ± 0.00013 | peptide microarray binding signal [3, 14]: 0.00314 ± 4.6e-05 | peptide microarray binding signal [4, 13]: 0.00355 ± 0.00032 | peptide microarray binding signal [4, 14]: 0.00334 ± 0.00031

B6: H3 1-13 A R T K Q T A Rme2s K S T G G (peptide)
chain: ARTKQTARKSTGG
peptide microarray binding signal ([1]; peptide modifications: H3R8me2s, binder concentration: 50 nM): 0.007899 ± 6.4e-05 | peptide microarray binding signal ([1]; peptide modifications: H3R8me2s, binder concentration: 500 nM): 0.0258 ± 0.00046 | peptide microarray binding signal ([2]; peptide modifications: H3R8me2s, binder concentration: 10 nM): 0.0129 ± 0.00049 | peptide microarray binding signal ([2]; peptide modifications: H3R8me2s, binder concentration: 100 nM): 0.0364 ± 0.027 | peptide microarray binding signal [3, 15]: 0.00759 ± 0.0043 | peptide microarray binding signal [3, 16]: 0.00302 ± 0.00087 | peptide microarray binding signal [4, 15]: 0.0037 ± 0.00057 | peptide microarray binding signal [4, 16]: 0.00254 ± 0.00038

B7: H3 1-13 A R T K Q T A R K Sph T G G (peptide)
chain: ARTKQTARKSTGG
peptide microarray binding signal ([1]; peptide modifications: H3S10ph, binder concentration: 50 nM): 0.00508 ± 8.1e-05 | peptide microarray binding signal ([1]; peptide modifications: H3S10ph, binder concentration: 500 nM): 0.013 ± 0.00036 | peptide microarray binding signal ([2]; peptide modifications: H3S10ph, binder concentration: 10 nM): 0.00233 ± 2.7e-05 | peptide microarray binding signal ([2]; peptide modifications: H3S10ph, binder concentration: 100 nM): 0.0243 ± 0.00098 | peptide microarray binding signal [3, 17]: 0.000321 ± 3.3e-06 | peptide microarray binding signal [3, 18]: 0.000514 ± 5.5e-06 | peptide microarray binding signal [4, 17]: 0.000362 ± 1.3e-05 | peptide microarray binding signal [4, 18]: 0.000288

B8: H3 1-13 A R T K Q T A Rcit K S T G G (peptide)
chain: ARTKQTARKSTGG
peptide microarray binding signal ([1]; peptide modifications: H3R8cit, binder concentration: 50 nM): 0.00727 ± 0.00022 | peptide microarray binding signal ([1]; peptide modifications: H3R8cit, binder concentration: 500 nM): 0.0196 ± 0.0019 | peptide microarray binding signal ([2]; peptide modifications: H3R8cit, binder concentration: 10 nM): 0.0125 ± 0.004 | peptide microarray binding signal ([2]; peptide modifications: H3R8cit, binder concentration: 100 nM): 0.0291 ± 0.013 | peptide microarray binding signal [3, 19]: 0.000359 ± 9.7e-06 | peptide microarray binding signal [3, 20]: 0.000456 ± 9.9e-06 | peptide microarray binding signal [4, 19]: 0.000785 ± 7.6e-05 | peptide microarray binding signal [4, 20]: 0.000404 ± 4.4e-06

B9: H3 1-13 A R T K Q T A Rme Kme S T G G (peptide)
chain: ARTKQTARKSTGG
peptide microarray binding signal ([1]; peptide modifications: H3R8me1 H3K9me1, binder concentration: 50 nM): 0.0189 ± 0.0012 | peptide microarray binding signal ([1]; peptide modifications: H3R8me1 H3K9me1, binder concentration: 500 nM): 0.0502 ± 0.0023 | peptide microarray binding signal ([2]; peptide modifications: H3R8me1 H3K9me1, binder concentration: 10 nM): 0.0183 ± 0.0025 | peptide microarray binding signal ([2]; peptide modifications: H3R8me1 H3K9me1, binder concentration: 100 nM): 0.0398 ± 0.0084 | peptide microarray binding signal [3, 21]: 0.00206 ± 9e-05 | peptide microarray binding signal [3, 22]: 0.00108 ± 5e-05 | peptide microarray binding signal [4, 21]: 0.00319 ± 0.00084 | peptide microarray binding signal [4, 22]: 0.00202 ± 3.2e-05

B10: H3 1-13 A R T K Q T A Rme2s Kme3 S T G G (peptide)
chain: ARTKQTARKSTGG
peptide microarray binding signal ([1]; peptide modifications: H3R8me2s H3K9me3, binder concentration: 50 nM): 0.0211 ± 0.0011 | peptide microarray binding signal ([1]; peptide modifications: H3R8me2s H3K9me3, binder concentration: 500 nM): 0.0455 ± 0.0027 | peptide microarray binding signal ([2]; peptide modifications: H3R8me2s H3K9me3, binder concentration: 10 nM): 0.0394 ± 0.0041 | peptide microarray binding signal ([2]; peptide modifications: H3R8me2s H3K9me3, binder concentration: 100 nM): 0.0568 ± 0.0048 | peptide microarray binding signal [3, 23]: 0.0739 ± 0.0089 | peptide microarray binding signal [3, 24]: 0.0587 ± 0.011 | peptide microarray binding signal [4, 23]: 0.468 ± 0.023 | peptide microarray binding signal [4, 24]: 0.396 ± 0.02
